# Source: PubChem BioAssay AID743445 (Broad Institute, 2014)
# The campaign covered roughly 310,000 compounds. About 1,700 (0.55%) were called active. This excerpt belongs to a sample that is enriched for actives. Unmarked numbers belong to inactive results. Rule as the data show it: active = inhibition above about 50%; inactive = the rest.
# Target: Histone-lysine N-methyltransferase NSD2 (Homo sapiens) (UniProt O96028)
# Assay: NSD2 histone methyltransferase inhibitors, primary screen, biochemical, AlphaScreen, single concentration, set 2 (AID 743445)
# Settings: NSD2 peptide methylation, 120 min, at 12.5 µM, hits give high values
# Histone-lysine N-methyltransferase NSD2 (Homo sapiens), sequence (O96028 whole entry, looked up): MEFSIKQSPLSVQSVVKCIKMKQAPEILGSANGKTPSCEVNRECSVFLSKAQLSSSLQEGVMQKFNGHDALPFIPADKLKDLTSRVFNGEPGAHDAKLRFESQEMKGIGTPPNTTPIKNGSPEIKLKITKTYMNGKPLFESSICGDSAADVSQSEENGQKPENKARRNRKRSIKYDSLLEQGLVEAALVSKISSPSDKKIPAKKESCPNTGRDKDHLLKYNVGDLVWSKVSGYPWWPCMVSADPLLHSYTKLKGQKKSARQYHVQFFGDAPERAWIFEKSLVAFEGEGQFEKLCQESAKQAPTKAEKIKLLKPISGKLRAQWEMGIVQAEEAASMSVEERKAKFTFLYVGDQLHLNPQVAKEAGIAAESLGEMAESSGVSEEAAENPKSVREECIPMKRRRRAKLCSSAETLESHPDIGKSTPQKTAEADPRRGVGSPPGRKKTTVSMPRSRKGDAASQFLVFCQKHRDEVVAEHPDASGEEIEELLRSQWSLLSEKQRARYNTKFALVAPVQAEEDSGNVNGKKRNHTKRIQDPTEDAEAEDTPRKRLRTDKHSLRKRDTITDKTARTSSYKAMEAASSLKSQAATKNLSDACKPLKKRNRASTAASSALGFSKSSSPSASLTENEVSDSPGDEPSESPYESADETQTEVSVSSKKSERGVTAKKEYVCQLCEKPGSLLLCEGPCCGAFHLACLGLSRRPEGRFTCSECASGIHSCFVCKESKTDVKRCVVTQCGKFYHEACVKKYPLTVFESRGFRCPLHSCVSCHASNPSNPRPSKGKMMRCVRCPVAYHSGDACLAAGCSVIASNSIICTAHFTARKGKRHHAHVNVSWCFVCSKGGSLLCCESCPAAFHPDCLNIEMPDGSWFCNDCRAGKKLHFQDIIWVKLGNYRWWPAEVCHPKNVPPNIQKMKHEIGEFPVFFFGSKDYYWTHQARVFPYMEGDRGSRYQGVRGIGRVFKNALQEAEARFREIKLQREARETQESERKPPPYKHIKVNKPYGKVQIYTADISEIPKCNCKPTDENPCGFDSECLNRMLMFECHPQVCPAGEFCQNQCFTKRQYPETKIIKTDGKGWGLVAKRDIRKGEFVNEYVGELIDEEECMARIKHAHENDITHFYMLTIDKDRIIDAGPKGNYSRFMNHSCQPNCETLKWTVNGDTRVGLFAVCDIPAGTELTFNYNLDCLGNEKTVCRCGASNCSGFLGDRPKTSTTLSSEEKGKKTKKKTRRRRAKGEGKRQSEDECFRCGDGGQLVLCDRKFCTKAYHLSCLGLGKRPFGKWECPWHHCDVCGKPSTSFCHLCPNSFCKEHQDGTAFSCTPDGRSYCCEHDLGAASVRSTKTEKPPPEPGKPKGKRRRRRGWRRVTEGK
row,SMILES,inhibition
1,CC(=O)C1(O)CCC2C3CCC4=C(Cl)C(=O)CCC4(C)C3CCC21C (stereo not given),-5.24%
2,O=C(c1ccccc1)C(O)(CN1CCCCC1)c1ccccc1 (stereo not given),1.13%
3,Cc1cc(/C=C2/C(=O)NC(=O)N(Cc3ccco3)C2=O)c(C)n1-c1ccc(C(=O)O)cc1,36.8%
4,Cc1c(C(=O)O)cccc1-n1c(C)cc(/C=C2\C(=O)NC(=O)N(c3ccc4c(c3)OCO4)C2=O)c1C,65.9% (active)
5,Cc1ccccc1N1C(=O)NC(=O)/C(=C\c2cc(C)n(C)c2C)C1=O,5.19%
6,C[C@]12CCCCC1=CC(=O)C1C2CC[C@@]2(C)C1C[C@@H](F)[C@@H]2O (stereo not given in full),-1.58%
7,COc1cccc(N2C(=O)NC(=O)/C(=C\c3cn(C)c4ccccc34)C2=O)c1,1.25%
8,CC(=CCOc1ccc2ccc(=O)oc2c1)C1=CC(=O)C(C)(C)O1,0.448%
9,O=C1NC(=O)C(CCOc2ccccc2)(CCc2ccccc2)C(=O)N1,1.16%
10,COc1ccc(CN2C(=O)NC(=O)/C(=C\c3ccc(OC)c(OC)c3OC)C2=O)cc1,1.88%
11,O=c1c2ccccc2nc(CBr)n1-c1ccc(Cl)cc1,-1.22%
12,O=C1NC(=O)N(c2ccccc2)C(=O)/C1=C/c1ccc([N+](=O)[O-])s1,73.4% (active)
13,COc1cccc(N2C(=O)NC(=O)/C(=C\c3ccc([N+](=O)[O-])s3)C2=O)c1,59% (active)
14,CC(=O)OC1C2(CC3N4C(=O)C5(CO)SSC4(CC31O)C(=O)N5C)OC(C)C(C)(C)C2=O (stereo not given),133% (active)
15,O=C1NC(=O)C(Cc2ccccc2)C(=O)N1,-1.35%
16,CCN1C(=O)NC(=O)C2(CCCC2)C1=O,27.8%
17,CCC(C)(O)C(=O)OC1C(=O)OC2CC3C(C)=CC(=O)C(O)C3(C)C3C4(O)OCC23C1C(C)C4O (stereo not given),-0.572%
18,O=P(OC1=CCCCC1)(c1ccccc1)c1ccccc1,1.12%
19,Cc1cc(N2C(=O)C3CCCN3C2c2ccc(Cl)c(Cl)c2)no1 (stereo not given),84.4% (active)
20,O=C1NC(=O)N(c2ccc(F)cc2)C(=O)/C1=C/c1ccc2c(c1)CCCN2Cc1ccccc1,16.6%
21,COc1ccc(C2C=C(C)Oc3c2c(=O)oc2ccccc32)cc1OC (stereo not given),1.06%
22,O=c1c2ccccc2[nH]c(=S)n1-c1cccc(Cl)c1,-7.59%
23,CO[C@H]([C@H](C)/C=C/N(C)C=O)[C@@H](C)C(=O)CC[C@H](C)[C@H](O)[C@H](C)[C@H]1OC(=O)/C=C/C(C)=C/[C@H](O)[C@H](OC)C[C@@H]2C=CC[C@@H](C[C@H](OC)[C@@]3(CO3)[C@@H](OC)C[C@@H](OC)[C@@H]1C)O2,-2.92%
24,c1cc2c(c(NC3=NCCCS3)c1)CCCC2,8.89%
25,CC12CCC(O)CC1CCC1C2CCC2(C)C(C(=O)CC(O)C(F)(F)F)CCC12 (stereo not given),-0.54%
